# PubChem BioAssay AID686978 (National Center for Advancing Translational Sciences (NCATS), 2013)
# The campaign covered roughly 420,000 compounds. About 64,000 (15%) were called active. About 27% were inconclusive and are not listed. These entries were drawn from the full list. Unmarked numbers belong to inactive results. Calls come from the whole dose curve; as a rule, active = well fitted inhibition curve with a large enough effect; inconclusive = small, poorly fitted or top-dose-only effect; inactive = flat fitted curve, though single readings scatter.
# Experiment: qHTS for Inhibitors of human tyrosyl-DNA phosphodiesterase 1 (TDP1): qHTS in cells in absence of CPT; note: nearly all actives have a fitted effect of over 55% in size
# Settings: DT40 Tdp1-/- hTDP1 cells, no CPT, ATP luminescence, 48 h; activity change, negative = growth inhibition: at 46.2 µM (top of the series)
# How it was run: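 Growth kinetics read by CellTiter-Glo luminescence after ≥48 hr at 37 °C. Cells: DT40 Tdp1-/- stably carrying human TDP1, 400 per well, compound exposure in the absence of CPT (DMSO vehicle).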
# % is set by controls: 0 for no effect and ±100 for the full control effect; potency is the fitted concentration of half-maximal effect.
SMILES,Potency,"activity change, negative = growth inhibition [%]"
O=C(COC(=O)CC1CC2CCC1C2)NC(=O)NC1CCCC1 (stereo unspecified),,-2.02
CN(CC(=O)NCCc1ccc(S(N)(=O)=O)cc1)CC(=O)Nc1ccc(Cl)cc1,,-18
CCCCOc1ccc(C(C)(O)CCN2CCOCC2)cc1 (stereo unspecified),,-21.9
COc1cccc(/C=N/NC(=O)CNC(=O)c2ccc(S(=O)(=O)N3CCOCC3)cc2)c1OC,,-23.8
CC(=O)c1ccc(S(=O)(=O)NCc2nnnn2-c2ccccc2)cc1,,-10.6
Cc1ccc(N2CCN(S(=O)(=O)c3ccc(F)cc3)CC2)c(C)c1,18.4 µM (active),
CCn1c(CNc2ccc(OC)cc2)nnc1SCC(=O)c1ccc(OC)cc1,,-21.5
CCN(CC)C(=O)C(=O)c1cn(CC(=O)NCc2ccc3c(c2)OCO3)c2ccccc12,,-6.26
CCc1nnc(NC(=O)C2CCCN2S(=O)(=O)c2ccccc2)s1 (stereo unspecified),,4.37
CCN(CC)Cc1csc2ccc(Br)cc12,,-6.04
COc1ccc(OC)c2sc(N3CCN(C(=O)C4COc5ccccc5O4)CC3)nc12 (stereo unspecified),16.4 µM (active),
O=C(CSc1nncs1)NC1CCCc2ccccc21 (stereo unspecified),,12.5
CCOc1ccc(Nc2nc(Cl)nc(N3CCN(c4ccc(OC)cc4)CC3)n2)cc1,13 µM (active),
CC(C)c1ccc(Nc2nnc(SCC(=O)c3nnc(-c4ccccc4)o3)s2)cc1,11.6 µM (active),
COc1cc(C(=O)NC2CCN(Cc3ccccc3)CC2)cc(Cl)c1OC(C)C,20.6 µM (active),
COc1ccc(-c2cc(=O)oc3cc(OC(C)C(=O)NCC4CCC(C(=O)O)CC4)ccc23)cc1 (stereo unspecified),,-16.3
Cc1ccccc1CSc1nnc(-c2cccnc2)n1N,,-16.3
COc1ccc2oc(N)c(C=O)c(=O)c2c1,,0.424
O=C(CSc1n[nH]c(-c2cccs2)n1)N1CCCCC1,,1.91
COc1ccc(C(CNCC(=O)Nc2ccccc2F)N(C)C)cc1 (stereo unspecified),,6.62
CC(C)C(c1nnnn1Cc1ccccc1)N1CCC(C(N)=O)CC1 (stereo unspecified),,6.13
NC(=O)C(Cc1ccccc1)NC(=O)C12CC3CC(CC(C3)C1)C2 (stereo unspecified),,-27.5
COc1ccc(-c2noc(CSc3nc4ccc(C)cc4[nH]3)n2)cc1,11.6 µM (active),
COc1cc(Cl)cc(C2NC(=O)NC(C)=C2C(=O)NCc2ccccc2)c1O (stereo unspecified),,-1.85

SMILES,Potency,"activity change, negative = growth inhibition [%]"
CCC(=O)c1cn(CCOc2ccccc2OC)c2ccccc12,23.1 µM (active),
Cc1c(Cl)cccc1NC(=S)NCc1ccc2c(c1)OCO2,,-27.6
Cc1ccnc(NC(=O)C2CCN(S(=O)(=O)c3c(C)c(C)cc(C)c3C)CC2)c1,,-18.4
CC(C)NS(=O)(=O)c1ccc(OCC(=O)Nc2ccc3c(c2)OCCO3)cc1,,-0.099
CCCCCCCC[n+]1cccc(C(=O)N2c3c(nc(N)[nH]c3=O)NC(C)C2C)c1 (stereo unspecified),,-7.83
CC(C)C(C)(C#N)NC(=O)CSc1nc2scc(-c3ccccc3)c2c(=O)[nH]1 (stereo unspecified),,-17.6
O=[N+]([O-])c1ccc(N2CCN(c3ccc(O)cc3)CC2)c(Cl)c1,13 µM (active),
COCCCNC(=O)C1CC(=O)N(c2ccc(C)cc2)C1 (stereo unspecified),,-14.8
O=C(NC1CC(=O)N(c2ccc(F)cc2)C1)c1cccs1 (stereo unspecified),,-16.2
CCc1ccc(OCCCn2c(CCCNC(=O)C3CCCCC3)nc3ccccc32)cc1,4.47 µM (active),
CCCCNC(=O)OC1CC2CC1[C@H]1CCCCN1C2=O (stereo partly specified),,-20.1
CC(C)c1ccc(NS(=O)(=O)c2cn(C)c(=O)n(C)c2=O)cc1,,-14.9
CN(CC(=O)Nc1ccccc1C(F)(F)F)C(=O)Cc1ccccc1F,,-4.86
COCOCCn1cc(CN2CCS(=O)(=O)N(Cc3ccc(-c4ccc(OC)cc4)cc3)C(CC(C)C)C2=O)nn1 (stereo unspecified),10.3 µM (active),
Cc1ccc(CNC(=O)C(=O)c2cn(CC(=O)N3CCOCC3)c3ccccc23)cc1,,13.1
COCCn1c(SCC(=O)Nc2cc(Cl)ccc2OC)nc2c(c1=O)SC(C)C2 (stereo unspecified),20.6 µM (active),
Cc1ccc(C(C)(C)C)c(OCCCCN2CCCC2)c1,29.1 µM (active),
O=C(c1cc(S(=O)(=O)N2CCOCC2)ccc1Cl)N1CCOCC1,,-1.42
O=C(CNC(=O)c1ccccc1F)c1ccc(Br)cc1,,8.96
Cc1ccccc1CN1CCC(CNC(=O)c2cc3ccc4cccnc4c3[nH]2)CC1,23.1 µM (active),
C[C@H](CO)N1C[C@H](C)[C@@H](CN(C)Cc2ccc3c(c2)OCO3)OCc2cnnn2CCCC1=O,,-4.82
Cc1ccccc1NC(=O)C(C)OC(=O)CCC(=O)N(CC(C)C)c1c(N)n(CC(C)C)c(=O)[nH]c1=O (stereo unspecified),,-7.3
O=c1cc(CO)oc(C(Nc2cccc(C(F)(F)F)c2)c2ccccn2)c1O (stereo unspecified),,-7.37
COc1cccc(Cn2c(=O)c(-c3cc(F)cc(F)c3)nc3cnc(OC)nc32)c1,0.116 µM (active),

SMILES,Potency,"activity change, negative = growth inhibition [%]"
O=C(Cc1ccc([N+](=O)[O-])cc1)N/N=C/c1ccco1,,11.1
CN(NC(=O)c1ccccc1)c1nc2ccccc2nc1C(F)(F)F,7.31 µM (active),
N/C(=N\OC(=O)CCCC(=O)O)c1ncc(C(F)(F)F)cc1Cl,inactive,
O=C(Nc1cccc(S(=O)(=O)N2CCCC2)c1)c1cncc(Br)c1,13 µM (active),
COc1ccc2c(c1OC)C(=O)N(c1ncn[nH]1)C2,,-0.222
COc1cccc(N(CC(=O)NC2CCCC2)C(=O)Cn2nnc(-c3ccc(C)cc3)n2)c1,,-25.8
COc1cc(C(=S)N2CCOCC2)cc(OC)c1OC(=O)c1cc([N+](=O)[O-])cc([N+](=O)[O-])c1,,-7.83
O=C(Cc1ccc(NC(=O)C2CCCN(C(=O)C3CCCCC3)C2)cc1)Nc1cccc(C(=O)N2CCCCC2)c1 (stereo unspecified),,-20.7
CCCCC(=O)Nc1ccc(C(=O)NCCCn2ccnc2)cc1,,13.2
COc1ccccc1OCC(=O)Nc1ccccc1C(=O)NC1CC1,,-5.65
O=C(O)CCN(Cc1ccccc1)S(=O)(=O)c1c(Cl)cccc1Cl,,12.7
Cc1ccc(-c2nnc(SCc3ccccc3C)o2)cc1,,-26.2
O=C(NCC(=O)N1CCCCCCC1)c1ccccc1Cl,,12.3
Nc1ccc(C(=O)OCC(=O)NC2CCCc3ccccc32)cc1[N+](=O)[O-] (stereo unspecified),,-10.2
CCc1ccccc1N1C(=O)C2C3CC(=O)C(c4ccccc43)C2C1=O (stereo unspecified),,18.8
COc1cccc(NC(=O)COC(=O)/C=C/c2ccco2)c1,,-27
Cc1noc(C)c1-c1nc(CSc2ccc(Cl)cc2)no1,,-21.8
CC(C)(C)C1CCC(C(=O)NCC(c2cccs2)N2CCOCC2)CC1 (stereo unspecified),8.2 µM (active),
CC(C)c1ccc(C(=O)NCCCc2ccccc2)cc1,,-16.9
COc1ccc(C2=NS(=O)(=O)N(C)C(C(=O)NC(C)c3ccccc3)=C2)cc1 (stereo unspecified),,-30.1
CCOc1cc(/C=N/NC(=O)c2cccc(S(=O)(=O)N3CCOCC3)c2)ccc1OCC(=O)N(C)C,,-4.34
CN[C@@H]1[C@@H](O)[C@@H](O[C@@H]2[C@H](O)[C@H](O[C@H]3OC(CN)=CC[C@H]3N)[C@@H](N)C[C@H]2N)OCC1(C)O (stereo partly specified),,-2.47
CCCn1c(N)c(N(CCOC)C(=O)C2CCCC2)c(=O)[nH]c1=O,,15.2
